Results on 20 compounds are retold here after PubChem BioAssay (NCI).

A short description of experiment [1]: NCI Yeast Anticancer Drug Screen. Data for the rad50 strain (AID 155).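 Also: 0% = growth of vehicle-only cultures of the same strain.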 The settings on record: S. cerevisiae rad50 strain growth inhibition; at 50.0 µM; hits give high values. The gist of the method: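 Growth of the mutant yeast was measured after compound exposure and referenced to vehicle-treated cultures.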
A short description of experiment [2]: NCI Yeast Anticancer Drug Screen. Data for the mec2-1 strain (AID 157). The note with it: S. cerevisiae mec2-1 strain, at 50.0 µM, hits give high values. The essentials: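 Yeast mec2-1 mutant treated with compound. Readout: growth inhibition vs vehicle controls.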
Experiment [3] can be described thus: NCI Yeast Anticancer Drug Screen. Data for the sgs1 mgt1 strain (AID 161).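 Also: 0% = growth of cultures given vehicle only.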 The note with it: S. cerevisiae sgs1 mgt1 strain, at 50.0 µM, hits give high values. The essentials:
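Test agents were incubated with a DNA-repair-mutant yeast strain. Growth was then read and compared against vehicle-treated controls.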

Experiment [4] in a line: NCI Yeast Anticancer Drug Screen. Data for the cln2 rad14 strain (AID 165).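 Also: 0% = growth equal to vehicle treated cultures.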 The note with it: S. cerevisiae cln2 rad14 strain, at 50.0 µM, hits give high values. The essentials: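 cln2 rad14 yeast strain; compound exposure; growth inhibition read vs vehicle controls.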
The nature of experiment [5]: NCI Yeast Anticancer Drug Screen. Data for the bub3 strain (AID 167). The settings on record: S. cerevisiae bub3 mutant strain, at 50.0 µM, hits give high values. The gist of the method: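 Whole-cell yeast assay. The mutant strain was incubated with compounds, and growth inhibition was determined by comparison with vehicle-treated cells.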
A short description of experiment [6]: NCI Yeast Anticancer Drug Screen. Data for the mlh1 rad18 strain (AID 175). The settings on record: S. cerevisiae mlh1 rad18 strain growth inhibition; at 50.0 µM; hits give high values. The essentials: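 Yeast w/ defined DNA-repair lesions; compound exposure; growth vs vehicle controls → % inhibition.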

Molecules are shown by their SMILES. Compounds without any hit were thinned out: in the full panel of roughly 79,000, 15% have a hit. A number with no mark means an inactive call. The source made the active and inactive calls. Rule as the data show it: active = growth inhibition above about 70%; inactive = the rest.

As for `Cc1ccnc(NC(NC(=O)c2ccccc2)(C(F)(F)F)C(F)(F)F)c1`, the growth inhibition in experiment [1] is 4.75%; in experiment [2], 3.5%; in experiment [3] it was 12.8%; in experiment [4], 23.2%; in experiment [5], -8.05%; in experiment [6], -39.5%.
Regarding `CCN(CC)CCOC(=O)c1ccc(N=C/C=C/C(C#N)=C/NOC)cc1`, the growth inhibition in experiment [1] is 0.3%; in experiment [2] it was 27.4%; in experiment [3] it was 9.85%; in experiment [4], 21.4%; in experiment [5], 9.9%; in experiment [6] it was 30.9%.
As for `Cc1cc2c(c(=O)o1)C(C)CC(c1c(O)cc(C)oc1=O)O2` (stereo not given), the growth inhibition is 15.3% in experiment [1]; 5.35% in experiment [2]; 16.8% in experiment [3]; 5.85% in experiment [4]; 14.1% in experiment [5]; 20.6% in experiment [6].
Turning to `CC1CC(O)CC(C)(C)C1.CC1CC(O)CC(C)(C)C1.CC1CC(O)CC(C)(C)C1.CC1CC(O)CC(C)(C)C1.[Ti]` (stereo not given), the growth inhibition in experiment [1] is 13.9%; in experiment [2], -4.65%; in experiment [3] it was 23.2%; in experiment [4], 15.1%; in experiment [5], 32.5%; in experiment [6], 31.9%.
Consider `CSc1ccc(NC(=O)Nc2cccc(C(C)=O)c2)cc1`, for which the growth inhibition in experiment [1] is 2.15%; in experiment [2], 31.2%; in experiment [3], 10.3%; in experiment [4], -17.1%; in experiment [5], 43%; in experiment [6] it was 24.8%.
For `COC(=O)C(=O)C(/C=N/C(=S)Nc1ccc(S(=O)(=O)Nc2nccs2)cc1)=C(\O)c1c(C)[nH]c2ccccc12`, the growth inhibition was 39.1% in experiment [1]; 23.8% in experiment [2]; 35% in experiment [3]; 5.2% in experiment [4]; 35.9% in experiment [5]; 29.8% in experiment [6].
As for `CC1=CC=CC(C)(C)C(=O)C1=O`, the growth inhibition in experiment [1] was -31.4%; in experiment [2], -13.2%; in experiment [3], -12.8%; in experiment [4], -18.9%; in experiment [5], -21.5%; in experiment [6] it was -15.4%.
Consider `c1ccc2c(c1)SCCCSCCCS2`, for which the growth inhibition is -4.35% in experiment [1]; -4.6% in experiment [2]; -5.45% in experiment [3]; -9.4% in experiment [4]; 9.15% in experiment [5]; -11.4% in experiment [6].
With `C[N+](C)(C)N=C1CCCCC1`, the growth inhibition in experiment [1] is 10.9%; in experiment [2] it was -3.6%; in experiment [3] it was -11.3%; in experiment [4], 7.5%; in experiment [5] it was -2.6%; in experiment [6] it was -16.8%.
As for `CS(=O)(=O)OCCN(CCOS(C)(=O)=O)c1ccc(N=Nc2ccccc2C(=O)O)cc1`, the growth inhibition was 27.9% in experiment [1]; 21.9% in experiment [2]; 21.6% in experiment [3]; 24.8% in experiment [4]; 19.1% in experiment [5]; 32.4% in experiment [6].
`COc1cc(C=O)cc([N+](=O)[O-])c1O`: the growth inhibition in experiment [1] is -2.2%; in experiment [2], -9.75%; in experiment [3] it was -2.2%; in experiment [4], 1.05%; in experiment [5] it was -0.45%; in experiment [6] it was -6.1%.
Take `C=CCN(CC=C)/N=N/c1nc[nH]c1C(N)=O`: the growth inhibition was 28.1% in experiment [1]; 8.55% in experiment [2]; 14.7% in experiment [3]; 5.75% in experiment [4]; -5.55% in experiment [5]; 22.1% in experiment [6].
For `CCCc1nc(NC#N)nc(C(=O)NC23CC4CC(CC(C4)C2)C3)c1C`, the growth inhibition in experiment [1] is -8.2%; in experiment [2], -13.2%; in experiment [3], 7.4%; in experiment [4], 8.4%; in experiment [5] it was -7.2%; in experiment [6], -9.35%.
For the compound `COc1ccc2[nH]c3c4c(ccc3c2c1)C(=O)C=CC4=O`, the growth inhibition in experiment [1] was 19.8%; in experiment [2], 18.3%; in experiment [3], 12%; in experiment [4] it was -1.05%; in experiment [5], 9.45%; in experiment [6], 17.6%.
As to `C/C(COC(=O)c1cc(C)nc2ccccc12)=N\O`, the growth inhibition was -22.6% in experiment [1]; 17% in experiment [2]; -0.65% in experiment [3]; -20.8% in experiment [4]; 21.1% in experiment [5]; -11.6% in experiment [6].
Take `C(/C=C/c1ccccc1)=Nc1ccc2c(c1)Cc1ccccc1-2`: the growth inhibition is 0.4% in experiment [1]; -0.35% in experiment [2]; -25.8% in experiment [3]; -27.9% in experiment [4]; -15.8% in experiment [5]; 9.9% in experiment [6].
Consider `CC(=O)Oc1ccc(C(c2ccc(OC(C)=O)cc2)c2ccccn2)cc1`, for which the growth inhibition is 18.3% in experiment [1]; -0.6% in experiment [2]; -9.25% in experiment [3]; -62.4% in experiment [4]; -40.9% in experiment [5]; -22.9% in experiment [6].
Turning to `CC(C)SC1SCC2C(=O)N(C)C3(CC3C)C(=O)OCC(NC(=O)c3nc4ccccc4cc3O)C(=O)NC(C)C(=O)N(C)C1C(=O)N(C)C1(CC1C)C(=O)OCC(NC(=O)c1nc3ccccc3cc1O)C(=O)NC(C)C(=O)N2C` (stereo not given), the growth inhibition is 70.4% (active) in experiment [1]; 68% in experiment [2]; 78% (active) in experiment [3]; 73.8% (active) in experiment [4]; 78.8% (active) in experiment [5]; 81.2% (active) in experiment [6].
Take `COP(=O)(CC(=O)C1OC(C)(C)OC1C(O)COCc1ccccc1)OC` (stereo not given): the growth inhibition in experiment [1] is -21.3%; in experiment [2] it was 22.9%; in experiment [3], 22.9%; in experiment [4], 14.3%; in experiment [5], 14.6%; in experiment [6], 5.85%.
With `Cc1nc(Nc2ccc(Cl)cc2)c2cnn(-c3ccccc3)c2n1`, the growth inhibition in experiment [1] is 29.1%; in experiment [2] it was -7.2%; in experiment [3], -8%; in experiment [4] it was -35.9%; in experiment [5], 6.75%; in experiment [6], 26.9%.
